Screening data deposited in PubChem by National Center for Advancing Translational Sciences (NCATS).
Shown are actives, neighbours in structure and some others; about 10% of the full set was active somewhere.
CtBP-E1A blk – CtBP/E1A binding inhibition | AlphaScreen GST-E1A/His-CtBP binding, 1536-well; hits give low values | activity change, % (no concentration beside the values) | 340,000 tested, 0.49% active | AID 651724; in the data active means activity change below about -65%; inconclusive means mostly about -30% to -63%; further: on the % scale 0 is the no-effect control and ±100 the full control effect
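Steps: dispense buffer (Tris pH 8.0, NaCl 300 mM, TCEP 1 mM, BSA, Tween 20); add 5X protein mix (GST-E1A, His-CtBP, 125 nM each); pin 23 nL compound; 2 h at 37 °C, dark; add 5X beads (50 ug/mL); 1 h; read.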
Six1-Eya2 blk – blocks human Six1 binding to Eya2 | Q15475+O00167 | AlphaScreen GST-Six1/His-Eya2 binding, biochemical; hits give low values | activity change, % (no concentration beside the values) | 360,000 tested, 0.56% active | AID 651725; in the data active means activity change below about -65%; inconclusive means mostly about -30% to -63%; further: on the % scale 0 is the no-effect control and ±100 the full control effect
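GST-Six1 + His-Eya2 (5X stock: 250/500 nM); Tris pH 8.0, 300 mM NaCl, 0.05% BSA, 0.02% Tween 20; GSH donor/Ni acceptor beads; 1 h 37 °C dark; AlphaScreen readout.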
JMJD2A Tudor – blocks the human JMJD2A Tudor domain | O75164 | AlphaScreen JMJD2A-Tudor / H3K4me3 peptide binding | Potency, µM (top dose mostly 114 µM), without a hit: at the top dose activity change, negative = inhibition, usual class: inhibitors | 390,000 tested, 4.4% active; further: potency means the concentration at half of the fitted maximal effect; on the % scale 0 is the no-effect control and ±100 the full control effect; nearly all actives have a fitted effect of over 50% in size
HP1b chromo inh – HP1-beta chromodomain-methylated histone interaction inhibition | P83916 | AlphaScreen HP1-beta / biotin-H3K9me3 peptide binding | Potency, µM (highest dose often 114 µM), for the others: at the top dose activity change, negative = inhibition, hits mostly inhibitors | 390,000 tested, 0.56% active; further: potency means the concentration at half of the fitted maximal effect; nearly all actives have a fitted effect of over 70% in size
Target sequence (P83916 whole entry, looked up): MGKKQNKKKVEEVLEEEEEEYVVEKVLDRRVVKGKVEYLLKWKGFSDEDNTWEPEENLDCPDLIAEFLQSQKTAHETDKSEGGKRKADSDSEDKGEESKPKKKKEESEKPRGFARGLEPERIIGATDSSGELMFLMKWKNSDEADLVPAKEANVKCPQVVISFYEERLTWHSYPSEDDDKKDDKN
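HP1-beta protein (50 nM final) preincubated 30 min at room temperature with biotinylated H3(1-18)K9me3 peptide (50 nM) in PBS pH 7.4, 0.01% Tween-20, then compound added for 30 min. AlphaScreen streptavidin donor/nickel chelate acceptor beads (10 ug/mL final), 30 min dark, luminescence read.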
BAZ2B inh – BAZ2B (human) inhibition. Potency, µM (doses to about 114 µM), for the others: at the top dose activity change, negative = inhibition, most hits filed as inhibitors. 360,000 tested, 4.4% active. AlphaScreen BAZ2B-H3K14Ac peptide displacement. AID 504333. Q9UIF8; further: potency means the concentration at half of the fitted maximal effect; on the % scale 0 is the no-effect control and ±100 the full control effect; nearly all actives have a fitted effect of over 60% in size
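Inhibition is scored as reduced AlphaScreen emission. The BAZ2B/b-H3(5-23)K14Ac complex (50 nM each) in PBS pH 7.4, 0.01% Tween-20 meets compound (up to 110 uM) for 30 min at RT before bead addition.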
G9a inh – blocks human histone lysine methyltransferase G9a. Q96KQ7. G9a H3K9 monomethylation, AlphaScreen, 2 h. Potency, µM (titrated, usually from 102 µM), inactives show at the highest dose activity, negative = inhibition, hits mostly inhibitors. 350,000 tested, 8.8% active. AID 504332; further: potency means the concentration at half of the fitted maximal effect; on the % scale 0 is the no-effect control and ±100 the full control effect; nearly all actives have a fitted effect of over 75% in size
Target sequence (Q96KQ7 913-1193 limits assumed): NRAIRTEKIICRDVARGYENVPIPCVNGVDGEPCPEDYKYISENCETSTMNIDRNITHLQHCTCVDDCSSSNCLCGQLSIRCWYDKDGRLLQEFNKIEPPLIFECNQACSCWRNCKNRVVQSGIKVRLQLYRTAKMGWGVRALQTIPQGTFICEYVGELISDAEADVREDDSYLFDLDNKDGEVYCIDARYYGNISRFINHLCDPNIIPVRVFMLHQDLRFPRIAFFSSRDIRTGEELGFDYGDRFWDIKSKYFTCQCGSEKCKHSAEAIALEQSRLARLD
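Compounds were preincubated with 20 nM G9a for 15 min, after which biotinylated H3K9 peptide (500 nM) and SAM (20 uM) started a 2 h room-temperature reaction. Monomethylated product was quantified by antibody-based AlphaScreen chemiluminescence.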
* hit, by the source's call; ? = inconclusive; nt = not tested or not shown; ! = not active in a repeat; [ ] = another dose, or the depositor's remark. Unless noted, the call rests on the fitted dose curve; in most records, active means well fitted inhibition curve with a large enough effect; inconclusive means small, poorly fitted or top-dose-only effect; inactive means no such curve, though single readings can be large or run the other way.

SMILES	CtBP-E1A blk	Six1-Eya2 blk	JMJD2A Tudor	HP1b chromo inh	BAZ2B inh	G9a inh
COCC(=O)N(c1c(C)cccc1C)C(C)C(=O)OC (configuration not stated)	nt	nt	nt	nt	nt	3%[12.7 µM]
Cc1ccc(C(O)(C(=O)NNC(=O)CN2CCN(C)CC2)c2ccc(C)cc2)cc1	-1	-2	-4%	17%	-37%	?
COC(=O)c1ccc(CC(C(=O)c2ccccc2)N(C)C)cc1 (configuration not stated)	nt	-2	-32%	15%	-23%	?
CN(C)c1ccc(NC(=O)CN2C(=O)CN=C(c3ccccc3)c3cc(Cl)ccc32)cc1	-6	?	28µM*	?	35µM*	40µM*
O=[N+]([O-])c1cc(I)c(O)c(I)c1	nt	nt	nt	nt	nt	6%[59 µM]
CCCCCCC1CC(C)(C(=O)CNc2nncs2)OC1=O (configuration not stated)	-10	11	-13%	9%	-32%	14µM*
O=C(Cn1ccc2ccccc2c1=O)NCC(=O)N1CCC2(CC1)OCCO2	13	-6	-1%	36%	-1%	-19%
O=C(Oc1ccccc1)c1cccc(COC(=O)c2cnccn2)c1	9	7	-8%	40%	1%	-24%[12.7 µM]
CC(=O)N1CCN(c2ccc([N+](=O)[O-])cc2C=C2C(=O)NC(=O)NC2=O)CC1	2	5	0%	39%	13%	40µM*
Cc1ccccc1-n1c(O)c(/C=N/NC(=O)c2ccccc2O)c(=O)[nH]c1=S	-101*	-92*	-28%[11.4 µM]	-8%	45µM*	32%[59 µM]
CN(C)[C@@H](Cc1ccccc1)c1ccccc1	nt	nt	nt	nt	nt	-24%[12.7 µM]
Cn1cc(C=C(C#N)C#N)c2ccccc21	15	3	-9%	79%	-21%	nt
COc1ccc(P2(=O)Nc3ccccc3N2)cc1	-4	-1	-18%	6%	3%[57.1 µM]	?
COc1ccc2c(c1)CC1(CN2C)C(=O)NC(=O)N(CCc2ccccc2)C1=O (configuration not stated)	-2	-2	-32%	38%	?	11µM*
CCOc1cccc(N2C(=O)/C(=C/c3ccco3)C(=O)NC2=S)c1	nt	-29	22µM*	20µM*	32µM*	14µM*
CC(Cc1ccccc1)N(C)C (configuration not stated)	nt	nt	nt	nt	nt	-17%[12.7 µM]
COC(=O)[C@]12C(=O)C(C)=C(O)[C@@]1(C)C(C)=CC1[C@@]34CC[C@@H](OC(C)=O)C(C)(C)C3C(C[C@]12C)OC4=O (some centres not stated)	-1	2	8%	51%	-18%	13%[12.7 µM]
Cc1cccc(NC(=O)CSc2ccc(-c3ccco3)nn2)c1	0	-9	-10%	23%	-25%	28µM*
COc1ccc(CCNCc2ccc(C)s2)cc1OC	5	-6	-23%	5%	-18%	-28%
O=C(N/N=C/c1c(O)n(Cc2ccco2)c(=O)[nH]c1=O)c1ccccc1	-85*	-86*	79µM*	27%	79µM*	nt
O=C1NCCN2CCCC12 (configuration not stated)	-2	-3	3%	54%	-8%	13µM*
CC(C)(C)c1ccc(O)cc1	nt	nt	nt	nt	nt	28%[59 µM]
Cc1ccc(/C=C2\C(=O)NC(=S)N(c3ccccc3F)C2=O)s1	16	-1	71µM*	?	50µM*	?
COC(=O)C1=C(c2ccc3ccccc3c2)C[C@@H]2CC[C@H]1N2C(=O)NCc1ccco1	-6	-13	?	-16%	50µM*	10%[0.501 µM]
O=C1NC(=O)N(Cc2ccccc2)C(=O)/C1=C/C=C/c1ccco1	-3	5	-30%	0%	35µM*	nt
SMILES	CtBP-E1A blk	Six1-Eya2 blk	JMJD2A Tudor	HP1b chromo inh	BAZ2B inh	G9a inh
CCC(C)(C)NC(=O)C(NS(=O)(=O)c1cccs1)c1ccccc1 (configuration not stated)	-14	-25	-5%	28%	5%	-9%
CCCCC1C(=O)NC(=S)N(C)C1=O (configuration not stated)	13	-2	79µM*	-1%	nt	nt
O=C(O)c1ccc(-n2c(O)c(/C=C3\C=Nc4ccccc43)c(=O)[nH]c2=O)cc1	0	-2	-12%	5%	-16%	45µM*
O=C(O)CCn1cc(C=C2C(=O)NC(=S)NC2=O)c(-c2cc3ccccc3oc2=O)n1	0	-23	89µM*	-13%	50µM*	11µM*
NCCCNCCSP(=O)(O)O	nt	nt	nt	nt	nt	-6%[12.7 µM]
O=C(Nc1ccccc1)N1CC2(CCN(C(=O)Oc3ccccc3)CC2)C1	nt	nt	nt	nt	nt	-4%[12.7 µM]
O=C(C[n+]1ccccc1)c1ccc(Cl)cc1	nt	8	?	10%	-1%	2µM*
COC[C@H]1OC(=O)c2coc3c2[C@@]1(C)C1=C(C3=O)[C@@H]2CCC(=O)[C@@]2(C)C[C@H]1OC(C)=O	-3	-4	-5%	25%	nt	5µM*
Cn1c(=O)oc2cc(S(=O)(=O)N3CCCC(C(=O)N4CCN(c5ccc(Cl)cc5)CC4)C3)ccc21 (configuration not stated)	nt	nt	-12%	42%	-3%	2%[59 µM]
N[C@@H](Cn1oc(=O)[nH]c1=O)C(=O)O	7	-2	4µM*	-7%	nt	10µM*!
S=c1[nH]nc(-c2ccccc2)n1CC1CCCO1 (configuration not stated)	1	10	40µM*	48%	-1%	?
O=C(Cc1ccccc1)N1CCN(Cc2ccc(F)cc2)CC1	nt	4	10µM*	?	79µM*	nt
CCOc1cc(C=C2C(=O)NC(=O)NC2=O)ccc1OS(=O)(=O)c1ccccc1	1	11	79µM*	11%	-9%	22µM*
CCc1ccc(N2C(=O)NC(=O)/C(=C\c3cccn3CCOc3ccc(C(C)C)cc3)C2=O)cc1	-2	-8	?	19%	-18%	7.1µM*
CN1CCN(c2ccc(N)cc2Cl)CC1	nt	-21	?	28µM*	?	40µM*
O=c1[nH]c(=S)n(C2CC2)c(O)c1C=Nc1ccc2c(c1)OCO2	-4	-16	-12%	32%	3%	71µM*
CCOC(=O)C(O)(c1ccc(NC(=S)NC(=O)c2ccc(Cl)cc2Cl)c(C)c1)C(F)(F)F (configuration not stated)	-3	-5	-18%	-4%	-9%	10%[59 µM]
COc1ccc2[nH]c3c(c2c1)CCN1C(=O)C(CC(=O)NCc2cccc(C(F)(F)F)c2)C[C@H](C(=O)N2CCCCC2)[C@@]31C (some centres not stated)	-18	-14	?	-4%	nt	nt
